Data from the supplement of paper PMC11732987, “Enantioselective OTUD7B fragment discovery through chemoproteomics screening and high-throughput optimisation” (Communications Chemistry, 2025).

Columns and labels:
Experiment in all cases: log2 ratio of Biotin-Ahx-Ub-VS probe labelling (fragment/DMSO); higher = less target engagement (more negative = stronger competition), active = hit call of the paper (q ≤ 0.05, log2 ratio ≤ -1)
Conditions in all cases: compound concentration: 200 uM; treatment time: 3 h
USP42 = target: T1, USP42 (UniProt Q9H9J4)
T1 sequence (whole entry): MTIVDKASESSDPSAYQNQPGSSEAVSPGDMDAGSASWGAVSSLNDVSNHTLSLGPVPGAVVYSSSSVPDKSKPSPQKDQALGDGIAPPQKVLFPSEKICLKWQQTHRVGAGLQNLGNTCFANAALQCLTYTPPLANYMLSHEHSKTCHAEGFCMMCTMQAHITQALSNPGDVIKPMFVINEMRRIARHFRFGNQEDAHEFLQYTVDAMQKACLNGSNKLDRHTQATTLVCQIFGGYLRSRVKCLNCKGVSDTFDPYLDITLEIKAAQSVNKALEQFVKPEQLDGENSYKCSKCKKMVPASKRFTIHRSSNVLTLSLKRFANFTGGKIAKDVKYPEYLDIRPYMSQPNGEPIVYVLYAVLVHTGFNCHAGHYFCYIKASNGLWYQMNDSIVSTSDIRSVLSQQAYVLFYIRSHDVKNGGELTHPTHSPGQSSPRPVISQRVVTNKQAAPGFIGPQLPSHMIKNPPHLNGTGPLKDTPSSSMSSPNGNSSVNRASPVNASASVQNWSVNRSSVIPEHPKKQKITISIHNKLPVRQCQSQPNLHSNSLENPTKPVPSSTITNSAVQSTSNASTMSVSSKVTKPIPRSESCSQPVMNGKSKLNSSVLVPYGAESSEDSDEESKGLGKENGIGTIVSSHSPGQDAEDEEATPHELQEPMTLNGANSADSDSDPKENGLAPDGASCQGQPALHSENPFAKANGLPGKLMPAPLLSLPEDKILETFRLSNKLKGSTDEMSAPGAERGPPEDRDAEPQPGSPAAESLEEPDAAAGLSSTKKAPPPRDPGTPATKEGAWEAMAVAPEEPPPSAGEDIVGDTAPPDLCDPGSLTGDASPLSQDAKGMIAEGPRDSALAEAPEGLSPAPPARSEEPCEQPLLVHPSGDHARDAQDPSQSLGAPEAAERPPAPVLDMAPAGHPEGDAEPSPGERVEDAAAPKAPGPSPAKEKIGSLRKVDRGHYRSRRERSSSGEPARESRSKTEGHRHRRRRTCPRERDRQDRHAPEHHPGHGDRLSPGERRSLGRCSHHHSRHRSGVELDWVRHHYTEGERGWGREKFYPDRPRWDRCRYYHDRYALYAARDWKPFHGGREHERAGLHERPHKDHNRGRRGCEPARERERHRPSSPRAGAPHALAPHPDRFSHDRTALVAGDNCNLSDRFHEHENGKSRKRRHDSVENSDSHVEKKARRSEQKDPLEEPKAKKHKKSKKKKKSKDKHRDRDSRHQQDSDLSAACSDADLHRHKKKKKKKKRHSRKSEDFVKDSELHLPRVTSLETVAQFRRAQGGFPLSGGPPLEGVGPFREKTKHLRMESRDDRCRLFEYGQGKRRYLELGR
Summary of the method: (§1)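 Using Biotin-Ahx-Ub-VS at 0.5 µM final for 1 h, DUBs were labelled in HEK293T lysate (495 µg per sample) that had first been treated in triplicate with fragment at 200 µM or vehicle for 3 h. NeutrAvidin enrichment, LysC and trypsin digestion and diaPASEF LC-MS/MS followed. Spectronaut label-free quantities were global-median-normalised. Values are average log2 fragment/vehicle ratios by unpaired t-test, using proteins with ≥2 unique peptides.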

USP46 = USP46 (UniProt P62068)
Summary of the method: as §1

USP47 = target: T2, USP47 (UniProt Q96K76)
T2 sequence (whole entry): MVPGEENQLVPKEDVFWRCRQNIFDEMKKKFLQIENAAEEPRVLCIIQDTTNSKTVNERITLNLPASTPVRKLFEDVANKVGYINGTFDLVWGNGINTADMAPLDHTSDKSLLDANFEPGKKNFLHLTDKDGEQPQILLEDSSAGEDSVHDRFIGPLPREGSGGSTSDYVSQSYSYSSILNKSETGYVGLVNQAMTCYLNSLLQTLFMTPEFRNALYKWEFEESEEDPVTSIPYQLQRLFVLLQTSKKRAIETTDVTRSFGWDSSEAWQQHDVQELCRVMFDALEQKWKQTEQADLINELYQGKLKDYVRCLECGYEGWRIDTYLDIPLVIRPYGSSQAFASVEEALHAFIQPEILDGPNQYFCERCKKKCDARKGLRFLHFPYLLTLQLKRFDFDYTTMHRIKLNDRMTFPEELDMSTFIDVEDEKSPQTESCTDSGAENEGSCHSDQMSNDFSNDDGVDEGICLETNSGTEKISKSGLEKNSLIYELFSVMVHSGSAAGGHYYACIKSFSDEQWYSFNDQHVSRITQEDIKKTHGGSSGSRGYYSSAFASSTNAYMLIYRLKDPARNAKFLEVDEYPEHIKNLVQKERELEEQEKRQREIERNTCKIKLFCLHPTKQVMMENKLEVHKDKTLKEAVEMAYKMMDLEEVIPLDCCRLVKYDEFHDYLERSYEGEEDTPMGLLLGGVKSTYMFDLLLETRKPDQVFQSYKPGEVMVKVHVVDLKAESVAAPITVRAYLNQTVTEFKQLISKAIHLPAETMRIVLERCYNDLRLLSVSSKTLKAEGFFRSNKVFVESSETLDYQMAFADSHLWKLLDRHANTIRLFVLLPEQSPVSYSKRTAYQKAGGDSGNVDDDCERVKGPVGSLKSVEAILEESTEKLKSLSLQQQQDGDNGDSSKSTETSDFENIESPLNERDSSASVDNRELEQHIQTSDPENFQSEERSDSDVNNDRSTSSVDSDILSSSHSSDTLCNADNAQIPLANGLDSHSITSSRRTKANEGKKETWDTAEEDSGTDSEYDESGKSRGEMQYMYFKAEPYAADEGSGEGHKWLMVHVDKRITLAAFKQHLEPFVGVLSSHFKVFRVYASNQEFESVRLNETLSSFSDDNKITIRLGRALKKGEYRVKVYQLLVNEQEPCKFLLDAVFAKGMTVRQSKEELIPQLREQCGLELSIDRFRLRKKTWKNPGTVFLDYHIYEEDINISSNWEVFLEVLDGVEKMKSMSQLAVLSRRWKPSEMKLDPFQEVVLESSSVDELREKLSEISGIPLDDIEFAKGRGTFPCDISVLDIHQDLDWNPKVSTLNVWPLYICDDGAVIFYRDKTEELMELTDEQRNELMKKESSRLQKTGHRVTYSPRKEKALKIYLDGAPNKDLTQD
Summary of the method: as §1

USP48 = target: T3, USP48 (UniProt Q86UV5)
T3 sequence (whole entry): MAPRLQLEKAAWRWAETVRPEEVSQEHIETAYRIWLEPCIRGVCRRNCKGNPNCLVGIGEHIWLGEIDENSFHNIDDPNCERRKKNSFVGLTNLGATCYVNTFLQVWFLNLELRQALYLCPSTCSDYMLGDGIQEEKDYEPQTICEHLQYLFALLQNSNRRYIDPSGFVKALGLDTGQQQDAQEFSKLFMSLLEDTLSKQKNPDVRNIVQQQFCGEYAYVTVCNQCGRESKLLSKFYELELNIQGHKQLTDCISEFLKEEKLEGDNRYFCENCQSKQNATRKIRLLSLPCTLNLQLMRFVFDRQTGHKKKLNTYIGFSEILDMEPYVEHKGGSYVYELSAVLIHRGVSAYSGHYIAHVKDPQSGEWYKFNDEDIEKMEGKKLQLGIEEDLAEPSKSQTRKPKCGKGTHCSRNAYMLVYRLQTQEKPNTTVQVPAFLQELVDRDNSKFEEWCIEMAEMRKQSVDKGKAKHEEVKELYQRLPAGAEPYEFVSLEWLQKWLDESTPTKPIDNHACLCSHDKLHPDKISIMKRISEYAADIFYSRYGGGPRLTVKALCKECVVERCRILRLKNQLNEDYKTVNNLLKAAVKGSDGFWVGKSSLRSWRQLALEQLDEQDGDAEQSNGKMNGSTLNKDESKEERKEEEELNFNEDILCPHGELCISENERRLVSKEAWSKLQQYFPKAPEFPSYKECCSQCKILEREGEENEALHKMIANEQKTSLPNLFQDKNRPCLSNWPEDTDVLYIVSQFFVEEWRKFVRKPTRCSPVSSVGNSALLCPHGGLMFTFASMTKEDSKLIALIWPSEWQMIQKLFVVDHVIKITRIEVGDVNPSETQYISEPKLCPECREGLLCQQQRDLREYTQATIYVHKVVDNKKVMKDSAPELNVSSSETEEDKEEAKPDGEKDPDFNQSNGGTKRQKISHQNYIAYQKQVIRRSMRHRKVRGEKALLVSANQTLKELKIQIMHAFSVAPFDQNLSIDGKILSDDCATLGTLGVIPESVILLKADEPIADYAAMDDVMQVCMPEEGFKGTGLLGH
Summary of the method: as §1

USP5 = target: T4, USP5 (UniProt P45974)
T4 sequence (whole entry): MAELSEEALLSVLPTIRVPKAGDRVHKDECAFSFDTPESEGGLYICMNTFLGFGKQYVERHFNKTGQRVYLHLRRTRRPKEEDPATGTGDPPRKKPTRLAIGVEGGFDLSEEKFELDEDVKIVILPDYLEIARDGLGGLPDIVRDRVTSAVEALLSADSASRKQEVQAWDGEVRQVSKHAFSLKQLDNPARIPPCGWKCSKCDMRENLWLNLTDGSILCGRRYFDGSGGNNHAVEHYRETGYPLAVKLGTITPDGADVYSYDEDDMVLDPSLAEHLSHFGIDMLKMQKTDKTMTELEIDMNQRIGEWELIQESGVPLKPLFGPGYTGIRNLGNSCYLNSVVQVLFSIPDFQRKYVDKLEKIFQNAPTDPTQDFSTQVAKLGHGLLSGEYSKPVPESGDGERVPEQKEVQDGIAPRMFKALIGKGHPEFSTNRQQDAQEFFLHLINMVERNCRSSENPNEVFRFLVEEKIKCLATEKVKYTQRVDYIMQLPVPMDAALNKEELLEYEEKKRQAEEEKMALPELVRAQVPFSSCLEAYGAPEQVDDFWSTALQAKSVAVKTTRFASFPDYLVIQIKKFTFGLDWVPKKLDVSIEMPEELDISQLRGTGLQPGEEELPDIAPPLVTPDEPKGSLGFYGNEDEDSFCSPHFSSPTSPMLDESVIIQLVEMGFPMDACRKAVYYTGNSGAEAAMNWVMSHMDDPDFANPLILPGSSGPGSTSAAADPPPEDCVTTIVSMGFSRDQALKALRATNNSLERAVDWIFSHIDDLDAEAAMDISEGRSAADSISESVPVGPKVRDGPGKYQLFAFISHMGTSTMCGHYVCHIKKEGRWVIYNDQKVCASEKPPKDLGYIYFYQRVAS
Summary of the method: as §1

USP54 = USP54 (UniProt Q70EL1)
Summary of the method: as §1

USP7 = USP7 (UniProt Q93009)
Summary of the method: as §1

USP8 = target: T5, USP8 (UniProt P40818)
T5 sequence (whole entry): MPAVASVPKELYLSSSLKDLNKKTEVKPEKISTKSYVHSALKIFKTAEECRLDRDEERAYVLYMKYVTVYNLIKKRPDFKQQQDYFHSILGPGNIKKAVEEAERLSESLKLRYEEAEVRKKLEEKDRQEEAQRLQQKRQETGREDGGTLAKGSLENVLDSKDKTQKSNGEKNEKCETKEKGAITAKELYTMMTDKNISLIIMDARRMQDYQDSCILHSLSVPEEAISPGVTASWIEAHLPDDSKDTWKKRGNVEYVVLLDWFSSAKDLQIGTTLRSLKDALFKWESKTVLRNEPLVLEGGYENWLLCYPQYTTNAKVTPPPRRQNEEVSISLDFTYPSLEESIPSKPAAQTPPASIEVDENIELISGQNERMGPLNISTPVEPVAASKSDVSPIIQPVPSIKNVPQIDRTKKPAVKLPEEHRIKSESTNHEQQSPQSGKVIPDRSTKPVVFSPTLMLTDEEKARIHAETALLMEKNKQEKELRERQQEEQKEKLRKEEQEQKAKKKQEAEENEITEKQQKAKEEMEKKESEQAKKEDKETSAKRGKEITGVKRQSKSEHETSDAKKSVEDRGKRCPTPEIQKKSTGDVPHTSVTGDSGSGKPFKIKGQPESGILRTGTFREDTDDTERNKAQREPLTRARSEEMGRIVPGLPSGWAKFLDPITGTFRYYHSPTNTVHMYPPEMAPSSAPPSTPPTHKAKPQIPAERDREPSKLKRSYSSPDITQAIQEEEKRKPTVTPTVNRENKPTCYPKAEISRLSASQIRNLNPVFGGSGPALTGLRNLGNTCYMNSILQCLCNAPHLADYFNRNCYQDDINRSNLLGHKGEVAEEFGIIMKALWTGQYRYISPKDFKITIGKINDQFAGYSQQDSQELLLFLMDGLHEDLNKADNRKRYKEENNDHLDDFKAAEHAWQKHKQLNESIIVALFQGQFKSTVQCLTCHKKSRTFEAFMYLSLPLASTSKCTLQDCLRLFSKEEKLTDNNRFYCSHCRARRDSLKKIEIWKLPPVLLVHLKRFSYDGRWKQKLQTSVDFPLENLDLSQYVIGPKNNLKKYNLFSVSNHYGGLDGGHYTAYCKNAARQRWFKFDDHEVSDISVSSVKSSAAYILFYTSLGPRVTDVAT
Summary of the method: as §1

USP9X = USP9X (UniProt Q93008)
Summary of the method: as §1

UniProt O00487 = target: UniProt O00487
Summary of the method: as §1

Measured: log2 ratio of Biotin-Ahx-Ub-VS probe labelling

USP9X, sequence (Q93008 whole entry): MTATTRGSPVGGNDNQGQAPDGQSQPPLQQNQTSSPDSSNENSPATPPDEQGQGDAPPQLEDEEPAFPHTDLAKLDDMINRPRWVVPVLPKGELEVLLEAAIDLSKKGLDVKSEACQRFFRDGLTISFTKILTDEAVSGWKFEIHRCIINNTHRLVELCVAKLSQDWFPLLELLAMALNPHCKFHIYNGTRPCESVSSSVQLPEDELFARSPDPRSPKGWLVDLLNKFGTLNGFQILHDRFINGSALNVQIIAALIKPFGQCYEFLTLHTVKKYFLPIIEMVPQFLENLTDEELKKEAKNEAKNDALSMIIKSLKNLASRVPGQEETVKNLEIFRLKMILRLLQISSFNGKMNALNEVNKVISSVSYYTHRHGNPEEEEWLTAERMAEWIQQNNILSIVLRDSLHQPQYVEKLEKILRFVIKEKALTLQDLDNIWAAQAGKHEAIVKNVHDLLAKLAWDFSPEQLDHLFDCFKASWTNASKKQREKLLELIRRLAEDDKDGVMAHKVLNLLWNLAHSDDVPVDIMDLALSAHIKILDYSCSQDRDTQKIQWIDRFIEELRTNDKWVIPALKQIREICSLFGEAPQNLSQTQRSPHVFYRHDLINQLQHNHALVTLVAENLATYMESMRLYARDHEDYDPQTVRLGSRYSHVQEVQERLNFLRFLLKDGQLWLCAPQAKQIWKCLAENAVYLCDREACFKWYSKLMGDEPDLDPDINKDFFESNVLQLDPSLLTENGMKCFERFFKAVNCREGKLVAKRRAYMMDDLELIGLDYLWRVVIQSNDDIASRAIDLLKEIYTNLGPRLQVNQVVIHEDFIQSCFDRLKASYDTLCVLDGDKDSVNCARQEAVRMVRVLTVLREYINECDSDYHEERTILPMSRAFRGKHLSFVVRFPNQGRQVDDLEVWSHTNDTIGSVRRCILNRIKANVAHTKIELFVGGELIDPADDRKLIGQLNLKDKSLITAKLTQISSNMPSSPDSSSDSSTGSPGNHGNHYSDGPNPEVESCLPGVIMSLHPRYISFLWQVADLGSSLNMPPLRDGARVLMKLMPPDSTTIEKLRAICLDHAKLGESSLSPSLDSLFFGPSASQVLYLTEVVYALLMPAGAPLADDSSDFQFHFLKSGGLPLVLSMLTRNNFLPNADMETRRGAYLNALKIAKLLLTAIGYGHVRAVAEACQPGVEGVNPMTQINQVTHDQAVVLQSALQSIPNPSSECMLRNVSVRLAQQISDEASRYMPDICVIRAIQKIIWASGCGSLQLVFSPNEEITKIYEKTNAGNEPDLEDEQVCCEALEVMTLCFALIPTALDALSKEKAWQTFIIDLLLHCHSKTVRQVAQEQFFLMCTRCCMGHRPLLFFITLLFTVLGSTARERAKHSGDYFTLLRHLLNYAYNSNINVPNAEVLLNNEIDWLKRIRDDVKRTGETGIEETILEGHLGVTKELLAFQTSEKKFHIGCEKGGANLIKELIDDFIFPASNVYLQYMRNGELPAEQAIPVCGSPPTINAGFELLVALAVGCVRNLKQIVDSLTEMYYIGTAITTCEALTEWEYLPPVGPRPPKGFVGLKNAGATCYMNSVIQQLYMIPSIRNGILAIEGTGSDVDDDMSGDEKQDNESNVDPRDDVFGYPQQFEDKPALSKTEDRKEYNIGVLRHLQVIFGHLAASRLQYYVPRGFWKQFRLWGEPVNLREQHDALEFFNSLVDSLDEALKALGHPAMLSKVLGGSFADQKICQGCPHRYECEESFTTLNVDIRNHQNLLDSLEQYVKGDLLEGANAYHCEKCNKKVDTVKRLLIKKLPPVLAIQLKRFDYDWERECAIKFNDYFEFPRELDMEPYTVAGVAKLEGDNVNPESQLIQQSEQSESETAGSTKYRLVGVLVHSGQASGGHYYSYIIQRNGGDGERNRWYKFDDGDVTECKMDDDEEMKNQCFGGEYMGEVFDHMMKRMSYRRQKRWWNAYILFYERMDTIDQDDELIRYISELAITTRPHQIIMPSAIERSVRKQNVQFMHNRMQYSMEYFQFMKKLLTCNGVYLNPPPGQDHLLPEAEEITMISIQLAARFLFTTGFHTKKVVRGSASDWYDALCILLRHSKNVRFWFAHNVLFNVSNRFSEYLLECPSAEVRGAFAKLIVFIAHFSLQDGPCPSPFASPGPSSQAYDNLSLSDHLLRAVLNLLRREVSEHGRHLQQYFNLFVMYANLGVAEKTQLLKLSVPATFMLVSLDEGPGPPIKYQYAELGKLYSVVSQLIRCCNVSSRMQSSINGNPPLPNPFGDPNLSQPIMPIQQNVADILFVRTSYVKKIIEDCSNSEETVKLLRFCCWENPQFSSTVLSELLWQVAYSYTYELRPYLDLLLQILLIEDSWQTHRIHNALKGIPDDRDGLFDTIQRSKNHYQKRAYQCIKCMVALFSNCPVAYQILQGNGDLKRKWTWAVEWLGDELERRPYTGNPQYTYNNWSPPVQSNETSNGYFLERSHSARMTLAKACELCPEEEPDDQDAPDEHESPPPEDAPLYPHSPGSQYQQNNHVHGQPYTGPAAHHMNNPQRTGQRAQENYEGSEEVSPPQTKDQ
USP54, sequence (Q70EL1 whole entry): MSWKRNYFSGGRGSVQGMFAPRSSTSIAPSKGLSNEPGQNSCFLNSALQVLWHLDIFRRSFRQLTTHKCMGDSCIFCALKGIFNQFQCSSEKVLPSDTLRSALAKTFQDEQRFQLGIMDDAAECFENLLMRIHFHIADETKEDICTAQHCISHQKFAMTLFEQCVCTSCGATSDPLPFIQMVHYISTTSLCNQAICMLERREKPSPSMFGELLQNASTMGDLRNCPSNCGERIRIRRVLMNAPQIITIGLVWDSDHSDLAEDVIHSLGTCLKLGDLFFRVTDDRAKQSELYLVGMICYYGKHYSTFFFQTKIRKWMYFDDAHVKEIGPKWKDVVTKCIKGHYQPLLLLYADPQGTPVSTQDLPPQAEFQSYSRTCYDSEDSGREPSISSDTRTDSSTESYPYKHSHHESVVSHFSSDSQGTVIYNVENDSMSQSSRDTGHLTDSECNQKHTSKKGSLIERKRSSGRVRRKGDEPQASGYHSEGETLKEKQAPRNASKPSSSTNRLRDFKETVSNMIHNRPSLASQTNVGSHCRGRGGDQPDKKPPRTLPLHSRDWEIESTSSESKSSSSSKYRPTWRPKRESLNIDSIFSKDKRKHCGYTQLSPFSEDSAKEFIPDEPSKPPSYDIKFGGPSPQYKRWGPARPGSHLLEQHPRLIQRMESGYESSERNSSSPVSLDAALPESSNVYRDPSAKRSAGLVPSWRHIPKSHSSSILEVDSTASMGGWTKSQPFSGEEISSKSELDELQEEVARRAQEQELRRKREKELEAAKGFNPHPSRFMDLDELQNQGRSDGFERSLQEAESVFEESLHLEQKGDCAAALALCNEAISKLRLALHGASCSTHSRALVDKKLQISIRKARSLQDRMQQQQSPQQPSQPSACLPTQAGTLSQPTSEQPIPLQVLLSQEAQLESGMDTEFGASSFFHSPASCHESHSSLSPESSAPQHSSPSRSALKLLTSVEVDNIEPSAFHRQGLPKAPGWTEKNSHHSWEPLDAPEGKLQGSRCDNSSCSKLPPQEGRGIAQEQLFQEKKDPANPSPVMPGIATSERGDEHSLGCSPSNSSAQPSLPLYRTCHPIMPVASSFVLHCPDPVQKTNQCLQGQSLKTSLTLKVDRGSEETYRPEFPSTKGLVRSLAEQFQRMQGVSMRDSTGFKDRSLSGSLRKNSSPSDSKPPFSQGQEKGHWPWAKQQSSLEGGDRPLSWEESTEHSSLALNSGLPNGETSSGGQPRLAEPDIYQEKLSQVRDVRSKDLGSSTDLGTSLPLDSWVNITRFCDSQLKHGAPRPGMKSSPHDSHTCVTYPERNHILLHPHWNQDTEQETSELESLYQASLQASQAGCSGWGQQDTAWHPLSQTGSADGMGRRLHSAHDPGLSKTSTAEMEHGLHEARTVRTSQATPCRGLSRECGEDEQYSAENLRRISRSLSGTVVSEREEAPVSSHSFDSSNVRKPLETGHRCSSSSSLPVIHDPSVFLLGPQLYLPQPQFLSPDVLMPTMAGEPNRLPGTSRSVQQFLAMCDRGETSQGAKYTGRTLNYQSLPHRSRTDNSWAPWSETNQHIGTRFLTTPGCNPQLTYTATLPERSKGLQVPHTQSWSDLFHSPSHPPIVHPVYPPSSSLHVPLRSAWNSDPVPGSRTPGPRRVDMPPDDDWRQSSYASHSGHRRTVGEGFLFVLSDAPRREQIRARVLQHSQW
USP46, sequence (P62068 whole entry): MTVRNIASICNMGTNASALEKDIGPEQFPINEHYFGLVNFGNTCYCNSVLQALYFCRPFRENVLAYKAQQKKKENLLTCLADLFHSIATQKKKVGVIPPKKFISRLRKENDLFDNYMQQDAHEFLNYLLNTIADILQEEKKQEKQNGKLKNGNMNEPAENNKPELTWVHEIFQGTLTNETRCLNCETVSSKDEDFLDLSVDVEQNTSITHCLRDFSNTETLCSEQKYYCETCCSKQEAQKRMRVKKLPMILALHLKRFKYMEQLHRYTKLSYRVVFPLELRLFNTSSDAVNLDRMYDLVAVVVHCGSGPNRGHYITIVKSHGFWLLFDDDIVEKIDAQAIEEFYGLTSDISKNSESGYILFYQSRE
UniProt O00487, sequence (O00487 whole entry): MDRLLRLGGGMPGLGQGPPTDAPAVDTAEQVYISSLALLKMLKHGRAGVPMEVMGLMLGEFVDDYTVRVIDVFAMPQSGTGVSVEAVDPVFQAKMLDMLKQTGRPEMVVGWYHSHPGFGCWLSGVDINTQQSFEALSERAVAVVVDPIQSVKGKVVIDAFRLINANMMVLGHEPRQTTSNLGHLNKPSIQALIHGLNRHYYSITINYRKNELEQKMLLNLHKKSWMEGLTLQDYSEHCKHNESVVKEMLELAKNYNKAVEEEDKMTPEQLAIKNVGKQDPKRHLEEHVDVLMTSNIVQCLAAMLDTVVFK

O=C(CCl)N1CCC(=C(F)CO)C1
inactive: USP42 0.374 | USP46 0.0599 | USP47 0.0525 | USP48 0.0406 | USP5 0.108 | USP54 0.0848 | USP7 0.0769 | USP8 0.0438 | USP9X 0.0939 | UniProt O00487 0.129
